# From PubChem BioAssay (Tox21)
# Where “and” joins values, the source holds several entries; their conditions need not be identical. Equal values may be shown once. Results filed as inconclusive are left out. A call without a number means that no potency is given here. A number with no mark means an inactive call. Calls of active or inactive are those of the source. The call rests on the fitted dose curve; in most records, active means well fitted cell-killing curve with a large enough effect in the repeat runs; inconclusive means weak or mixed curves, or effect the other way; inactive means flat fitted curve, though single readings scatter. Starred links: 1 amine or outer side, 2 acyl side, 3 side chain; linkers in the order of their positions; H or OH if unused. Positions of bridges follow the written chain, without caps; N, C: chain ends. Non-standard residues stand in square brackets, D forms with d. Residues, ends and D or L forms follow the SMILES beside them. Chains are numbered I, II in the order given. Actinocin(9to1) = Cc1c2oc3c(C)ccc(C(=O)[*:1])c3nc-2c(C(=O)[*:2])c(N)c1=O; NMeV = CN[C@H](C(=O)O)C(C)C; Sar = CNCC(=O)O
# Assay: qHTS assay to identify small molecule antagonists of the estrogen receptor alpha (ER-alpha) signaling pathway using the BG1 cell line in the presence of 0.1 nM 17-beta-estradiol - cell viability counter screen (AID 1259241); further: nearly all actives have a fitted effect of over 40% in size
# Conditions: VM7Luc4E2 (BG1) viability, CellTiter-Fluor protease, 22 h, 0.1 nM estradiol agonist added; series mostly up to 92.4 µM; activity change, negative = cytotoxicity: at the top concentration
# Source text: National Center for Advancing Translational Sciences [NCATS]
# NIH Chemical Genomics Center [NCGC]
# U.S. Environmental Protection Agency [EPA]
# National Institutes of Environmental Health Sciences [NIEHS]
# National Toxicology Program [NTP]
# U.S. Food and Drug Administration [FDA]
# Estrogen receptor (ER), a member of the nuclear hormone receptor plays an important role in development, metabolic homeostasis and reproduction. Two subtypes of ER, ER-alpha and ER-beta, have similar expression patterns with some uniqueness in both types. Endocrine disrupting chemicals (EDCs) and their interactions with steroid hormone receptors like ER causes disruption of normal endocrine function. Therefore, it is important to understand the effect of environmental chemicals in ER signaling pathway. For identifying ER antagonists, VM7Luc4E2 cell line was used to screen against Tox21 compound libraries.
# VM7Luc4E2 cell line (provided by Denison MS, University of California) endogenously express full-length ER-alpha and is stably transfected with a plasmid containing four estrogen responsive elements (ERE) upstream of a luciferase reporter gene. The current screening for identification of ER-alpha inhibitors against Tox21 compound libraries used lower concentration (0.1 nM) of 17beta-Estradiol as a stimulator. The cytotoxicity of the Tox21 compound libraries against VM7Luc4E2 cell line was tested by measuring live-cell protease activity using CellTiter-Fluor assay in the same wells.
# Tox21 Assay Protocol Summary:
# VM7Luc4E2 cells were cultured in phenol red free assay medium containing 10% charcoal stripped FBS for 5 days prior to the assay. The cells were dispensed at 4,000 cells/well in 4 uL of assay medium into white wall/solid-bottom 1536-well plates (Corning Life Sciences, Corning, NY) using a Multidrop Combi (ThermoFisher Scientific, Waltham, MA) dispenser. After the assay plates were incubated at 37C and 5% CO2 for 24 hr, 23 nL of compounds dissolved in DMSO, positive controls or DMSO only was transferred to the assay plates by a Pintool station (Kalypsys, San Diego, CA). The transfer of compounds was followed by the addition of 1 uL of 0.1 nM (final concentration) agonist (17beta-Estradiol)/assay medium using a Flying Reagent Dispenser (FRD, Aurora Discovery, San Diego, CA). The plates were incubated at 37C and 5% CO2 for 22 hr. For cytotoxicity assay, 1 uL of CellTiter-Fluor reagent (Promega Corporation, Madison, WI) was added to each well using the FRD and after 30 min incubation at 37C and 5% CO2, The fluorescence intensity was measured using ViewLux plate reader (PerkinElmer, Shelton, CT).
# Potency means the concentration at half of the fitted maximal effect.
Compound,Potency,"activity change, negative = cytotoxicity"
C=C(C)C1CC=C(C)C(OC(C)=O)C1 (stereo not given),inactive,
Nc1cc(Cl)c(-c2cc(Cl)c(N)cc2Cl)cc1Cl,inactive,
CC(C)(C)c1ccccc1,,-0.0033%
CC(=O)CC(=O)Nc1ccc2[nH]c(=O)[nH]c2c1,,-3.91%
CCC(=O)/C=C/C1C(C)=CCCC1(C)C (stereo not given),inactive,
O=S(=O)(O)c1ccc2nc(-c3ccccc3)[nH]c2c1,inactive,
Nc1ccc2cc3ccccc3cc2c1,inactive,
c1ccc2cc3c(ccc4ccccc43)cc2c1,inactive,
Nc1cc(S(=O)(=O)O)cc2cc(S(=O)(=O)O)cc(O)c12,27.3 µM (active),
Cc1cccc(O)c1C,inactive,
CC1COc2c(N3CCN(C)CC3)c(F)cc3c(=O)c(C(=O)O)cn1c23 (stereo not given),,-1.25% [at 42.5 µM]
CC(=O)Nc1ccc(C(=O)CCl)cc1,inactive,
"Cc1c2oc3c(C)ccc(C(=O)N[C@@H]4C(=O)N[C@H](C(C)C)C(=O)N5CCC[C@H]5C(=O)N(C)CC(=O)N(C)[C@@H](C(C)C)C(=O)O[C@@H]4C)c3nc-2c(C(=O)N[C@@H]2C(=O)N[C@H](C(C)C)C(=O)N3CCC[C@H]3C(=O)N(C)CC(=O)N(C)[C@@H](C(C)C)C(=O)O[C@@H]2C)c(N)c1=O (I: T[dV]P[Sar][NMeV] / II: T[dV]P[Sar][NMeV]; ester I:1-I:C, II:1-II:C; linker I:N-II:N via Actinocin(9to1))",26.6 µM (active),
NNCCc1ccccc1,inactive,
Cc1cc(OCCOCC[N+](C)(C)Cc2ccccc2)ccc1C(C)(C)CC(C)(C)C,,-12.2% [at 42.5 µM]
CCC(CO)(CO)COCC(CC)(CO)CO,,4.85%
CC[C@@H](N)CO,,6.23%
COC(=O)/C=C/c1ccccc1,inactive,
COc1ccc(COC(C)=O)cc1,inactive,
CCC(C)(C)C(=O)O[C@H]1C[C@@H](C)C=C2C=C[C@H](C)[C@H](CC[C@@H]3C[C@@H](O)CC(=O)O3)[C@H]21,inactive,

Compound,Potency,"activity change, negative = cytotoxicity"
CC(C)(C)NCC(O)COc1ccccc1OCC1CCCO1 (stereo not given),,0.398% [at 42.5 µM]
O=c1n(CC2CO2)c(=O)n(CC2CO2)c(=O)n1CC1CO1 (stereo not given),inactive,
CC(C)(O)CCC(C)(C)O,,-20.5%
C#CC(C)(CC)OC(=O)c1ccccc1C(=O)O (stereo not given),,-7.03% [at 42.5 µM]
CCn1c2ccccc2c2cc(N)ccc21,inactive,
Cc1ccnc2c1NC(=O)c1cccnc1N2C1CC1,inactive,
OCCN1CCNCC1,inactive,
c1ccc2c(c1)-c1cccc3c1c-2cc1ccccc13,inactive,
CCCOC(=O)c1cc(O)c(O)c(O)c1,inactive,
O=C(Nc1ccccc1SSc1ccccc1NC(=O)c1ccccc1)c1ccccc1,,-21.1%
CCOc1ccc2c(c1)C(C)=CC(C)(C)N2,inactive,
C=CC(=O)OCCCCCCOC(=O)C=C,inactive,
CCCC(=O)c1ccccc1,,-0.33%
CCN(CC)C(=O)Nc1ccc(OCC(O)CNC(C)(C)C)c(C(C)=O)c1 (stereo not given),,1.56% [at 42.5 µM]
Clc1ccc2c(c1)C(N1CCNCC1)=Nc1ccccc1O2,inactive,
CCCCCCCCCCCCc1ccccc1O,,0.413%
Cc1occc(=O)c1OC(=O)C(C)C,,2.08%
CN(C)c1ccc2nc3ccc(=[N+](C)C)cc-3sc2c1,26.2 µM (active) and 27.3 µM (active) and 29.8 µM (active),
O=C(O)CP(=O)(O)O,,0.0619% [at 42.5 µM]
CCN(CC)CCOc1ccc(/C(=C(\Cl)c2ccccc2)c2ccccc2)cc1,inactive,
